High-throughput results: PubChem BioAssay, National Center for Advancing Translational Sciences (NCATS)
HCMV antiviral: inhibitors of human cytomegalovirus | HFF cells, HCMV-luciferase reporter, 72 h; hits give low values | activity change, negative = inhibition, % at 57.5 µM | AID 1259415 | 4.5% of 410,000 active; in the data active = activity change below about -60%; inconclusive = no clear call, values can overlap the other calls; inactive = above about -39%
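Human foreskin fibroblasts infected with luciferase-reporter HCMV at MOI 1 PFU/cell, compounds at two doses. Luciferase measured 72 h post infection; normalized to buffer-only basal and Salinomycin (10uM) controls.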
Lassa entry inh: blocks Lassa virus binding to or entry into cells; Lassa virus pseudotype entry inhibition, cell reporter; Potency, µM (titrated, usually from 37.9 µM), inactives show at the highest dose activity change, negative = inhibition, most hits filed as inhibitors; 1.2% of 300,000 active; AID 540256; calls by dose curve; tested in HEK293 cells; also: potency is read from the fitted curve at half-maximal effect; nearly all actives have a fitted effect of over 50% in size
Marburg entry inh: inhibitors of Marburg virus binding or cell entry | Marburg virus pseudotyped entry inhibition, cell reporter | Potency, µM (top dose mostly 37.8 µM), without a hit: at the highest dose activity change, negative = inhibition, actives largely listed as inhibitors | 1.8% of 300,000 active; calls by dose curve; tested in HEK293 cells; also: potency is read from the fitted curve at half-maximal effect
FMDV antiviral: foot and mouth disease virus antiviral activity; FMDV antiviral cell-based qHTS; Potency, µM (top dose mostly 57.9 µM), for the others: top-dose activity change, negative = inhibition, hits mostly inhibitors; 1.2% of 410,000 active; calls by dose curve; tested in HEK293T cells; also: read-out not given here; potency is read from the fitted curve at half-maximal effect; nearly all actives have a fitted effect of over 45% in size
An asterisk follows results filed as active; [ ] = dose if it differs, or a comment. Sampled rows, rich in hits. Any-hit rate of the full collection: about 6.2%. % is scaled to controls: 0 for no effect and ±100 for the full control effect.

`CC[n+]1c(C)sc2c3ccsc3ccc21` gave HCMV antiviral -16, Lassa entry inh inconclusive, Marburg entry inh -2% and FMDV antiviral 3%.
Screening Cc1nn(Cc2ccc(Cl)cc2Cl)c(C)c1NC(=O)CCl returned HCMV antiviral inconclusive, Lassa entry inh inconclusive, Marburg entry inh inconclusive and FMDV antiviral 22µM*.
Screening Cc1oc(-c2ccccc2NC(=O)c2cccnc2)nc1CNC(=O)C1CCCCCN1C (stereo unspecified) returned FMDV antiviral -22%.
For O=C1CC(c2ccccc2)CC(O)=C1C=Nc1ccccc1O (stereo unspecified) the results were HCMV antiviral -75* and FMDV antiviral 31%.
For COc1ccc(CCN2CCCC(CN(C)Cc3cc(OC)c(OC)c(OC)c3)C2)cc1 (stereo unspecified) the results were HCMV antiviral 26, Lassa entry inh inconclusive, Marburg entry inh inconclusive and FMDV antiviral -10%.
Screening COc1ccccc1NC(=O)c1c(C)cc(C)nc1SCC(=O)Nc1ccc(C)c(C)c1 returned HCMV antiviral inconclusive, Lassa entry inh -22%[46.1 µM], Marburg entry inh 7.9µM* and FMDV antiviral -4%.
`CCCCCc1c(-c2ccc(Br)cc2)ncn1CCc1ccccc1OC` gave HCMV antiviral -104* and FMDV antiviral inconclusive.
Screening Cc1cccc(CNC(=O)c2sc(=O)n(Cc3ccc(S(C)(=O)=O)cc3)c2C)c1 returned HCMV antiviral -69* and FMDV antiviral -28%.
`Cc1c(CCOC(=O)C23CC4CC(CC(C4)C2)C3)sc[n+]1CC#N` gave HCMV antiviral -99*, Lassa entry inh inconclusive, Marburg entry inh inconclusive and FMDV antiviral inconclusive.
`COc1cc(Nc2ncc3c(C)nc(-c4cccc(C(F)(F)F)c4)n3n2)cc(OC)c1OC` gave Lassa entry inh 10µM*.
For CCOC(=O)c1c(SCCN2CCCC2)n(-c2ccccc2)c(=S)n(-c2ccccc2)c1=O the results were HCMV antiviral 62, Lassa entry inh inconclusive, Marburg entry inh inconclusive and FMDV antiviral 20µM*.
O=C(c1ccc(N2CCN(C(=O)c3ccccc3)CC2)cc1)c1cccc(F)c1 was read as HCMV antiviral -32, Lassa entry inh -22%[46.1 µM], Marburg entry inh inconclusive and FMDV antiviral -22%.
For COc1cccc(C(=O)NC(C)c2nnc3n2CCN(CC=C(C)C)CC3)c1 (stereo unspecified) the results were FMDV antiviral -5%.
`COc1ccc(OC)c(CNS(=O)(=O)c2ccc(-c3coc(C)n3)cc2)c1` gave HCMV antiviral -21, Lassa entry inh -13%[46.1 µM] and FMDV antiviral -28%.
Screening Cc1ccc(OCC(=O)Nc2ccc(O)c(-c3nc4ccccc4o3)c2)cc1 returned HCMV antiviral -76*, Lassa entry inh inconclusive, Marburg entry inh -3% and FMDV antiviral inconclusive.
`COc1ccc(C)cc1NC(=O)NCc1ccc2c(c1)CCN2C(=O)c1ccccc1` gave HCMV antiviral -92*, Lassa entry inh inconclusive and FMDV antiviral inconclusive.
COc1cc(/C=N/NC(=O)c2c(C)nc3ccc(Cl)cn23)cc(OC)c1OC was read as HCMV antiviral 29, Lassa entry inh -9%[46.1 µM], Marburg entry inh 4.5µM* and FMDV antiviral -5%.
CC[C@H]1CN2CCc3cc(OC)c(OC)cc3[C@H]2C[C@@H]1C[C@@H]1NCCc2cc(OC)c(OC)cc21 was read as Marburg entry inh 0.22µM*.
CCOC(=O)c1c(NC(=O)COc2cccc3c2CCN(CC)C3=O)sc2c1CCC2 was read as HCMV antiviral -80*, Lassa entry inh -14%, Marburg entry inh inconclusive and FMDV antiviral -16%.
For S=C1SCN(Cc2ccco2)CN1Cc1ccco1 the results were HCMV antiviral -99*, Lassa entry inh inconclusive, Marburg entry inh inconclusive and FMDV antiviral 1%.
`COc1cc(NC(=O)Nc2cccc(-c3noc(C)n3)c2)cc(OC)c1OC` gave HCMV antiviral -77*, Lassa entry inh 0%[46.1 µM] and FMDV antiviral inconclusive.
For O=C(/C=C/c1ccc(F)cc1)c1ccccc1Br the results were HCMV antiviral -82*, Lassa entry inh inconclusive, Marburg entry inh -28% and FMDV antiviral 22µM*.
Screening Cc1cc(Br)cn2c(Cc3ccsc3)c(-c3ccco3)nc12 returned HCMV antiviral 57 and FMDV antiviral 35µM*.
For Cc1nc([N+](=O)[O-])c(Br)n1CC(=O)c1ccc(F)cc1 the results were HCMV antiviral 6, Lassa entry inh inconclusive, Marburg entry inh inconclusive and FMDV antiviral -25%.
For COc1cc(NC(=O)COC(=O)/C=C/c2ccc(OC)c(OC)c2)cc(OC)c1 the results were HCMV antiviral 40, Lassa entry inh 7%, Marburg entry inh -16% and FMDV antiviral -17%.
Screening CC(=O)N/C(N)=N/c1nc2cc(C)ccc2o1 returned HCMV antiviral 22 and FMDV antiviral 51%.
For CCOc1ccccc1N(CC)C(=O)c1noc2c1COc1ccc(C)cc1-2 the results were HCMV antiviral -4, Lassa entry inh -1%[46.1 µM] and FMDV antiviral -9%.
`Cc1cccc(Cl)c1NC(=O)N1CCCN(c2nc3ccc(Cl)cc3s2)CC1` gave HCMV antiviral -35 and FMDV antiviral inconclusive.
Screening CS(=O)(=O)c1ccc(C(=O)OCC(=O)N2CCN(CCC3CCCCC3)CC2)cc1[N+](=O)[O-] returned HCMV antiviral -103* and FMDV antiviral 25µM*.
CCCCNC1C(CC)C(CCC)C(C#N)(C#N)C1(C#N)C#N (stereo unspecified) was read as Lassa entry inh inconclusive, Marburg entry inh inconclusive and FMDV antiviral 32µM*.
COc1ccc(O[C@H]2C=C[C@@H](c3ccccc3)O[C@H]2COC(=O)CCC(C)=NO[C@@H](C)c2cc(-c3c(C)cc(C)cc3C)no2)cc1 was read as Marburg entry inh 3%[14.2 µM].
`COc1ccc(NC(=O)CCCCCN2C(=O)CCC2=O)cc1Cl` gave HCMV antiviral 15, Lassa entry inh 33%[14.3 µM], Marburg entry inh 9% and FMDV antiviral 16%.
`Cc1cc(C)n(-c2nc(Nc3ccccc3C)nc(-n3nc(C)cc3C)n2)n1` gave HCMV antiviral -97* and Marburg entry inh 2%.
O=C(CCn1c(=O)c2ccccc2n(Cc2cccc(Cl)c2)c1=O)NCCc1ccccc1 was read as HCMV antiviral 9, Lassa entry inh 6%[46.1 µM], Marburg entry inh inconclusive and FMDV antiviral -5%.
O=C(COC(=O)c1c2c(nc3ccccc13)/C(=C\c1ccco1)CC2)NC1CCCC1 was read as HCMV antiviral -36, Lassa entry inh -11%, Marburg entry inh inconclusive and FMDV antiviral 12%.
Screening COc1ccc(Cl)cc1-c1cc(C(=O)NCc2ccc(C(F)(F)F)cc2)[nH]n1 returned HCMV antiviral -18 and FMDV antiviral -22%.
